# Results as given in PubChem BioAssay (Tox21).
# Unmarked numbers belong to inactive results. Inconclusive results are not listed. Entries that show only a call come without a potency. Activity calls are given as the source filed them. Unless noted, calls come from the whole dose curve; as a rule, active = well fitted curve in the direction sought with a large enough effect in the repeat runs; inconclusive = weak or mixed curves; inactive = no such curve, though single readings can be large; an effect the other way counts as inactive or inconclusive.
# How the values were obtained:
# [1] = qHTS RealTime-Glo MT Cell Viability Assay in HEK293 cells - 24 hour (AID 1224886); note: nearly all actives have a fitted effect of over 50% in size; note: potency is the fitted concentration of half-maximal effect; for activity change, negative = cytotoxicity: top concentration of the series differs between compounds
# Method in brief: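 Viability tracked continuously by luminescence as live cells reduce a prosubstrate for NanoLuc; HEK293 cells preincubated 5 h, compound-treated at 37 C, and read at 0, 8, 16, 24, 32 and 40 h.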
# [2] = qHTS RealTime-Glo MT Cell Viability Assay in HEK293 cells - 8 hour (AID 1224887); note: nearly all actives have a fitted effect of over 50% in size; note: potency is the fitted concentration of half-maximal effect; for activity change, negative = cytotoxicity: top concentration of the series differs between compounds
# Method in brief: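 600 cells/well were plated with the nonlytic NanoLuc/prosubstrate reagent, pre-incubated 5 h, then given 23 nL of compound in DMSO. Incubation at 37 C for 40 h, with luminescence from viable-cell-reduced substrate read repeatedly from 0 h.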
# [3] = A CellTox Green Cytotoxicity Assay to monitor cytotoxicity in HEK293 cells - 16 hour (AID 1224888); note: nearly all actives have a fitted effect of over 35% in size
# Method in brief: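 HEK293 cells, 600/well, were preincubated 5 hours and then exposed to compounds at 37 C for up to 40 hours. A cell-impermeant cyanine dye staining dead-cell DNA was read by fluorescence at 0, 8, 16, 24, 32 and 40 h time points.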
# [4] = A CellTox Green Cytotoxicity Assay to monitor cytotoxicity in HepG2 cells - 8 hour (AID 1224890); note: nearly all actives have a fitted effect of over 45% in size
# Method in brief: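 HepG2 cells, 600/well, preincubated 5 h with CellTox Green dye, then exposed to Tox21 compounds in DMSO at 37 C for up to 40 h. Dead-cell DNA fluorescence read at the indicated time point.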
# [5] = qHTS assay to identify small molecule antagonists of the estrogen receptor alpha (ER-alpha) signaling pathway using the BG1 cell line in the presence of 0.1 nM 17-beta-estradiol - cell viability counter screen (AID 1259241); note: nearly all actives have a fitted effect of over 40% in size
# Method in brief: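 In this screen, hormone-deprived VM7Luc4E2 cells were seeded at 4,000 per well, dosed with compound and 0.1 nM estradiol final, and incubated 22 hr at 37C and 5% CO2; fluorogenic live-cell protease signal reported viability.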
# [6] = qHTS assay to identify small molecule antagonists of the androgen receptor (AR) signaling pathway using the MDA cell line in the presence of 0.5 nM R1881 - cell viability counter screen (AID 1259242); note: nearly all actives have a fitted effect of over 45% in size
# Method in brief: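 MDA-kb2 cells (MMTV-luciferase, AR/GR responsive) were treated with compounds plus 0.5 nM R1881 (final) for 16 hr at 37C, 0% CO2. Viability was then read in the same wells as live-cell protease fluorescence (CellTiter-Fluor, 30 min).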
# [7] = target: Androgen receptor (Homo sapiens) (UniProt P10275); assay: qHTS assay to identify small molecule antagonists of the androgen receptor (AR) signaling pathway using the MDA cell line in the presence of 0.5 nM R1881 (AID 1259243); note: nearly all actives have a fitted effect of over 50% in size; note: potency is the fitted concentration of half-maximal effect
# Method in brief: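 MDA-kb2 cells (MMTV-luciferase, responsive to AR and GR) at 3,000/well, rested 5 h at 37C, 0% CO2, then given compounds plus 0.5 nM R1881 (final) for 16 hr. Luciferase read with ONE-Glo after 30 min at room temperature.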
# [8] = target: Estrogen receptor (Homo sapiens) (UniProt P03372); assay: qHTS assay to identify small molecule antagonists of the estrogen receptor alpha (ER-alpha) signaling pathway using the BG1 cell line in the presence of 0.1 nM 17-beta-estradiol (AID 1259244); note: nearly all actives have a fitted effect of over 50% in size
# Method in brief: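 VM7Luc4E2 cells (endogenous full-length ER-alpha, 4×ERE-luciferase), kept 5 days in phenol red-free, charcoal-stripped FBS medium; 4,000 cells/well. Compounds added with 0.1 nM (final) 17beta-estradiol, 22 hr at 37C; luminescence read with ONE-Glo after 30 min.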
# [9] = qHTS assay to identify small molecule HDAC inhibitors (AID 1259364); note: top concentration of the series differs between compounds; nearly all actives have a fitted effect of over 45% in size
# Method in brief: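 Wild-type HCT-116 cells, plated overnight at 37 C, exposed to compounds 2 hr at 37 C; luminogenic HDAC-Glo substrate then added 30 min at room temperature. Luminescence reports relative endogenous class I/II HDAC activity.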
# [10] = qHTS assay to identify small molecule HDAC inhibitors - cell viability counter screen (AID 1259365)
# Method in brief: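 Measured quantity is CellTiter-Glo luminescence from wild-type HCT-116 cells after compound incubation of 2hr at 37C, 5% CO2; reagent developed 30min at room temperature.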
# [11] = qHTS assay to identify small molecule agonists of the sonic hedgehog signaling (Shh) pathway - cell viability counter screen (AID 1259366); note: nearly all actives have a fitted effect of over 50% in size
# Method in brief: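 In quantitative high-throughput format, 3T3 Gli1-Luc cells were exposed to compounds for 24hr and multiplexed for viability using CellTiter-Fluor, incubated 1hr at 37C before the fluorescence read.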
# [12] = qHTS assay to identify small molecule antagonists of the sonic hedgehog signaling (Shh) pathway - cell viability counter screen (AID 1259367); note: nearly all actives have a fitted effect of over 55% in size
# Method in brief: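 Cells: 3T3 Gli1-Luc, 2,000/well, 4 hr pre-incubation. Compounds in DMSO, then conditioned medium. Incubation 24 hr, 37C, 5% CO2. CellTiter-Fluor at 23 hr, 1 hr, fluorescence.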
# [13] = qHTS assay to identify small molecule agonists of the sonic hedgehog signaling (Shh) pathway (AID 1259368; calls by dose curve;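 note: NIH/3T3-derived 3T3Gli1-Luc cells carrying a stable Gli1-driven firefly luciferase reporter; series mostly up to about 92 µM; nearly all actives have a fitted effect of over 15% in size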)
# Method in brief: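 NIH/3T3-derived 3T3Gli1-Luc cells with stably integrated Gli1-driven firefly luciferase, 2,000 cells/well, compounds added after 4 hr. Incubated 24 hr at 37C, 5% CO2; luminescence read after 30 min with luciferase reagent at room temperature.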
# [14] = qHTS assay to identify small molecule antagonists of the sonic hedgehog signaling (Shh) pathway (AID 1259369; calls by dose curve; note: nearly all actives have a fitted effect of over 45% in size; note: potency is the fitted concentration of half-maximal effect)
# Method in brief: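 NIH/3T3-derived Gli1-Luc reporter cells plated 4 h, dosed with compound, then stimulated with conditioned medium for 24 h at 37 C. Firefly luciferase luminescence read after 30 min with detection reagent at room temperature.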
# [15] = target: Estrogen receptor beta (Homo sapiens) (UniProt Q92731); assay: qHTS assay to identify small molecule agonists of the estrogen receptor beta (ER-beta) signaling pathway (AID 1259377; active = well fitted activation curve with a large enough effect in the signal ratio in the repeat runs, not every such curve was filed as active; the % refers to the signal ratio)
# Method in brief: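 Reporter cells (HEK293T, ER-beta-UAS-bla) receive compounds or DMSO after a 6 hr pre-incubation. They then incubate 16 hr at 37C/5% CO2, and fluorescence from LiveBLAzer B/G substrate is measured after 2 hours at room temperature.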
# [16] = target: Estrogen receptor beta (Homo sapiens) (UniProt Q92731); assay: qHTS assay to identify small molecule antagonists of the estrogen receptor beta (ER-beta) signaling pathway (AID 1259378; active = well fitted inhibition curve with a large enough effect in the signal ratio in the repeat runs, not every such curve was filed as active; the % refers to the signal ratio; note: potency is the fitted concentration of half-maximal effect)
# Method in brief: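 Antagonist mode: compounds added to beta-lactamase reporter HEK293T ER-beta-UAS cells stimulated with E2 (1nM final), 16 hr at 37C. LiveBLAzer B/G FRET substrate, 2 hours room temperature, fluorescence read-out.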
# [17] = qHTS assay to identify small molecule agonists of the androgen receptor (AR) signaling pathway in the presence of an antagonist - cell viability counter screen (AID 1259379); note: nearly all actives have a fitted effect of over 25% in size; note: potency is the fitted concentration of half-maximal effect;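 for activity change, negative = cytotoxicity: MDA-kb2 human breast cancer cells carrying an MMTV luciferase reporter; series mostly up to about 92 µM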
# Method in brief: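 MDA-kb2 cells (MMTV-luciferase, AR/GR), 3,000/well, 5 h attachment, then 3.0 µM nilutamide (final) and compounds at 15 concentrations. Viability by CellTiter-Fluor fluorescence after 16 h at 37 °C, 0% CO2, in the reporter wells.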
# [18] = qHTS assay to identify small molecule agonists of the estrogen receptor beta (ER-beta) signaling pathway - cell viability counter screen (AID 1259380); note: nearly all actives have a fitted effect of over 30% in size; note: potency is the fitted concentration of half-maximal effect
# Method in brief: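 ER-beta-UAS-bla HEK293T cells in medium with 2% charcoal-stripped FBS, pre-incubated 6 hr, then treated 16 hr at 37C. Cytotoxicity read in the same wells by CellTiter-Glo luminescence after 30 min at room temperature.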
# [19] = qHTS RealTime-Glo MT Cell Viability Assay in HepG2 cells - 0 hour (AID 1224889); note: nearly all actives have a fitted effect of over 50% in size
# Method in brief: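 Viability was tracked continuously by NanoLuc luminescence from prosubstrate reduced by living HepG2 cells, at successive time points over 40 h of compound exposure. Cells with reagent were preincubated 5 h at 37 °C before compound addition.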
# Chain of Estrogen receptor (Homo sapiens) (P03372 whole entry, looked up): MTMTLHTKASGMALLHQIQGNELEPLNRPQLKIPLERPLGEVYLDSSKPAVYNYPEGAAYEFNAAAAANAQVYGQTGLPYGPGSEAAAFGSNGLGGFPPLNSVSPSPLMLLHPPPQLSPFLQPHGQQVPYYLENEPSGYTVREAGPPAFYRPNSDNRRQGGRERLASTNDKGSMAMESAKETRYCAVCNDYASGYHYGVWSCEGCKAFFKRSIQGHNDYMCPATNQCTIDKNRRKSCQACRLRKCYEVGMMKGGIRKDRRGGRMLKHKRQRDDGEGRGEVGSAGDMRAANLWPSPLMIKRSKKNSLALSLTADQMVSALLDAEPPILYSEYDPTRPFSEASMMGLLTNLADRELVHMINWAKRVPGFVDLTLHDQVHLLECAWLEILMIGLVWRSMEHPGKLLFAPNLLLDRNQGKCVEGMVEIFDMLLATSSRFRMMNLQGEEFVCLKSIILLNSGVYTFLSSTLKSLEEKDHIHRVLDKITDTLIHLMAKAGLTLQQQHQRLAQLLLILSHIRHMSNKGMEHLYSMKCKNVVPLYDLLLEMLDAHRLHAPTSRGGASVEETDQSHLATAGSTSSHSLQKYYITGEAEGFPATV
# Chain of Androgen receptor (Homo sapiens) (P10275 whole entry, looked up): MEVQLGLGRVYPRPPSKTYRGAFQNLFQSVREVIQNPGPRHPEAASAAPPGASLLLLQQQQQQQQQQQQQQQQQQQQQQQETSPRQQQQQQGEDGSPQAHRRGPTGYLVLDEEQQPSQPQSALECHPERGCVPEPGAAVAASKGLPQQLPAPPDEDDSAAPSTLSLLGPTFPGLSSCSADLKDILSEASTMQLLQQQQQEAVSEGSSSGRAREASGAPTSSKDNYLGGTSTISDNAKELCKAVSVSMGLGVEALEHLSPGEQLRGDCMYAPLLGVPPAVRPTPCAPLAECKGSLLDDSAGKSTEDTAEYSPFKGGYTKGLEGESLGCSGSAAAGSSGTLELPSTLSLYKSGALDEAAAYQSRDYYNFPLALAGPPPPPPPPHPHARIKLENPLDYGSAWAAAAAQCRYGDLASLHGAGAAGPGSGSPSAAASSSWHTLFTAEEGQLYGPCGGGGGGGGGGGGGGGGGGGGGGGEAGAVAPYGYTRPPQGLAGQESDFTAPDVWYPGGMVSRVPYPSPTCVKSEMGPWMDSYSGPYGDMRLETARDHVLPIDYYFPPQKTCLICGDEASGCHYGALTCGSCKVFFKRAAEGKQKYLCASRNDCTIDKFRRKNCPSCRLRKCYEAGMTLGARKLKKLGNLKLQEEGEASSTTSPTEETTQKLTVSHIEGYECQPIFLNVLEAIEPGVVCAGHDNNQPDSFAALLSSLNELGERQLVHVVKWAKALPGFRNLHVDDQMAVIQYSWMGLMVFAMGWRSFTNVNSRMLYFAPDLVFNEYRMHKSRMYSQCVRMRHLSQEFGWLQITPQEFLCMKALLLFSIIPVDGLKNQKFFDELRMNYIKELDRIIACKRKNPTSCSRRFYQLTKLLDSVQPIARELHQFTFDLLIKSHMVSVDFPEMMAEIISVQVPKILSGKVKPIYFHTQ
# Chain of Estrogen receptor beta (Homo sapiens) (Q92731 whole entry, looked up): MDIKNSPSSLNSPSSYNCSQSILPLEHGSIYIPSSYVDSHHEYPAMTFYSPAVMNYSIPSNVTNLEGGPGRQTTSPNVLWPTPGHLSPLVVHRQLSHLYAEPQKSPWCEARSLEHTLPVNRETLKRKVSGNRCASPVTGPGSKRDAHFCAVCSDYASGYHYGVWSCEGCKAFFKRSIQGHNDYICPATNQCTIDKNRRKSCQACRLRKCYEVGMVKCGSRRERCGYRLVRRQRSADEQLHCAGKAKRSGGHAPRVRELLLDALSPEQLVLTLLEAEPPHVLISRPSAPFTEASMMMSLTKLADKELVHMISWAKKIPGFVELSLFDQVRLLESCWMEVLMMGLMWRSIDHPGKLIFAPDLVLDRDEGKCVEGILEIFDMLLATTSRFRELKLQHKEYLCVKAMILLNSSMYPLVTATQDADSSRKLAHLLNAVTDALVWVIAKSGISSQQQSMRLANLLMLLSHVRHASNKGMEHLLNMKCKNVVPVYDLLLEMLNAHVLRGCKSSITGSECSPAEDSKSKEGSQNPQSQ
compound,measurement,setting,value
O=C1OCc2ccccc21,Potency,[1],inactive
same,Potency,[2],inactive
same,Potency,[3],inactive
same,Potency,[4],inactive
same,Potency,[5],inactive
same,Potency,[6],inactive
same,Potency,[7],inactive
same,Potency,[8],inactive
same,Potency,[9],inactive
same,Potency,[10],inactive
same,Potency,[11],inactive
same,Potency,[12],inactive
same,Potency,[13],inactive
same,Potency,[14],inactive
same,outcome,[15],inactive
same,Potency,[16],inactive
same,Potency,[17],inactive
same,Potency,[18],inactive
C/C(=C\c1ccc(C(=O)O)cc1)c1ccc2c(c1)C(C)(C)CCC2(C)C,Potency,[1],inactive
same,Potency,[2],inactive
same,Potency,[3],inactive
same,Potency,[19],inactive
same,Potency,[4],inactive
same,Potency,[6],inactive
same,Potency,[9],inactive
same,Potency,[10],inactive
same,Potency,[11],inactive
same,Potency,[12],inactive
same,Potency,[13],inactive
same,Potency,[14],inactive
same,outcome,[15],inactive
same,Potency,[17],inactive
O=C(CCCCCCCCc1cccnc1)N1CCC(C=C(c2ccccc2)c2ccccc2)CC1,Potency,[1],21.9 µM (active)
same,Potency,[2],21.9 µM (active)
same,Potency,[3],inactive
same,Potency,[19],inactive
same,Potency,[4],inactive
same,Potency,[5],inactive
same,Potency,[7],27.3 µM (active)
same,Potency,[9],inactive
same,Potency,[10],inactive
same,Potency,[12],inactive
same,Potency,[13],inactive
same,Potency,[14],17.2 µM (active)
same,outcome,[15],inactive
same,Potency,[16],15.4 µM (active)
same,Potency,[17],61.1 µM (active)
same,Potency,[18],21.7 µM (active)
CCCCNc1ccc(NCCCC)c2c1C(=O)c1ccccc1C2=O,"activity change, negative = cytotoxicity",[1],-0.0547% [at 15.8 µM]
same,"activity change, negative = cytotoxicity",[2],3.79% [at 15.8 µM]
same,activity change,[3],"0.839% [at 15.8 µM, active compounds read high]"
same,cytotoxicity increase,[4],-2.69% [at 15.8 µM]
same,"activity change, negative = cytotoxicity",[5],-14.1% [at 19 µM]
same,"viability change, negative = cytotoxic",[6],-9.45% [at 19 µM]
same,"activity, negative = inhibition",[7],-3.08% [at 19 µM]
same,"activity change, negative = inhibition",[8],2.76% [at 19 µM]
same,"viability change, negative = cytotoxic",[11],-17.5% [at 19 µM]
same,"viability change, negative = cytotoxic",[12],-12.9% [at 19 µM]
same,activity change,[13],"-0.26% [at 18.9 µM, active compounds read high]"
same,"activity change, negative = inhibition",[14],-20.1% [at 19 µM]
same,activation,[15],-2.22% [at 19 µM]
same,"activity, negative = inhibition",[16],17.4% [at 19 µM]
COc1cc(OC)nc(NC(=O)NS(=O)(=O)Nc2ccccc2C(=O)N(C)C)n1,Potency,[1],inactive
same,Potency,[2],inactive
same,Potency,[3],inactive
same,Potency,[19],inactive
same,Potency,[4],inactive
same,Potency,[6],inactive
same,Potency,[8],inactive
same,Potency,[9],inactive
same,Potency,[10],inactive
same,Potency,[11],inactive
same,Potency,[12],inactive
same,Potency,[13],inactive
same,outcome,[15],inactive
same,Potency,[16],inactive
same,Potency,[17],inactive
same,Potency,[18],inactive
Brc1cc(Br)cc(Br)c1,Potency,[1],inactive
same,Potency,[2],inactive
same,Potency,[3],inactive
same,Potency,[19],inactive
same,Potency,[4],inactive
same,Potency,[6],inactive
same,Potency,[7],inactive
same,Potency,[8],inactive
same,Potency,[9],inactive
same,Potency,[10],inactive
same,Potency,[11],inactive
same,Potency,[12],inactive
same,Potency,[13],inactive
same,Potency,[17],inactive
same,Potency,[18],inactive
c1ccc2c(c1)-c1ccc3ccc4cccc5cc-2c1c3c45,Potency,[1],inactive
same,Potency,[2],inactive
same,Potency,[3],inactive
same,Potency,[19],inactive
same,Potency,[4],inactive
same,Potency,[5],inactive
same,Potency,[9],inactive
same,Potency,[10],inactive
same,Potency,[13],inactive
same,Potency,[18],inactive
